Data on 37 compounds can be found in PubChem BioAssay (Tox21).

Inconclusive results are not listed. Active and inactive are the calls of the source. Unless noted, calls follow the shape of the dose curve; as a rule, active = well fitted cell-killing curve with a large enough effect in the repeat runs (not every such curve was filed as active); inconclusive = weak or mixed curves, or effect the other way; inactive = no such curve, though single readings can be large or run the other way.
% is scaled to controls: 0 for no effect and ±100 for the full control effect.

Bile acid receptor (Homo sapiens), sequence (Q96RI1 whole entry, looked up): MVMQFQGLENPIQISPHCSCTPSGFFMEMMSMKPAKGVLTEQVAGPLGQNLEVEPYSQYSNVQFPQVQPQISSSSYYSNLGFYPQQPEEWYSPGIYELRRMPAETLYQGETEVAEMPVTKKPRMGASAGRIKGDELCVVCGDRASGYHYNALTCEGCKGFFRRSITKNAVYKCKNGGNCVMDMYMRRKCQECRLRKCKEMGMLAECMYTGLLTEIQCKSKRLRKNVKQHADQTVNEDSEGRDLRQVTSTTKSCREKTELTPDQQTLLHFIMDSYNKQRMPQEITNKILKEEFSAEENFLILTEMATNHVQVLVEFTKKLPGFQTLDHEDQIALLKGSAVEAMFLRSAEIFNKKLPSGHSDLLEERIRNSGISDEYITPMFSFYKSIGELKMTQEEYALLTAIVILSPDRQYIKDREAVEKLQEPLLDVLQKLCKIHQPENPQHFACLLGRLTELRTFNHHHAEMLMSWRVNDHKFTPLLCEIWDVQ

The target in one test is Bile acid receptor (Homo sapiens) (UniProt Q96RI1). Kind of test: qHTS assay to identify small molecule agonists of the farnesoid-X-receptor (FXR) signaling pathway (AID 743220; active = well fitted activation curve with a large enough effect in the signal ratio in the repeat runs, not every such curve was filed as active; the % refers to the signal ratio). Particulars: HEK293T FXR-UAS-bla, beta-lactamase FRET ratio, 16 h; series mostly up to 62.6 µM; activation: at the top concentration. The essentials:
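Beta-lactamase reporter under UAS control in GeneBLAzer FXR HEK 293T cells (5000/well) measured with LiveBLAzer FRET substrate after 2 h at room temperature. Compound exposure lasted 16 h at 37C.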
(In general: In qHTS, concentration-response curves come from the screen itself.)
For `O=C1O[C@@H]2[C@@H](O)[C@H](O)O[C@@H]2[C@H]1O`, the “activation” value is 0.356% (inactive).

`Cc1ccccc1C(=O)Nc1ccc(C(=O)N2CCCC(N(C)C)c3ccccc32)cc1` (stereo not given): the “activation” value is -1.49% (inactive).

Turning to `Cc1ccc(C=O)cc1C`, the “activation” value was 0.94% (inactive).

For the compound `CC1=C(C(=O)O)N2C(=O)[C@@H](NC(=O)[C@H](N)c3ccc(O)cc3)[C@H]2SC1`, the “activation” value is -1.65% (inactive).

With `CC(COC(C)(C)C)OCCCO` (stereo not given), the “activation” value is 3.62% (inactive).

As to `O=C(O)c1cc(Cl)cc([N+](=O)[O-])c1Cl`, the “activation” value is -2.08% (inactive).

For `O=C(CCNNC(=O)c1ccncc1)NCc1ccccc1`, the “activation” value is -1.42% (inactive).

Take `O=C(NCC(O)CO)c1c(I)c(C(=O)NCC(O)CO)c(I)c(N(CCO)C(=O)CO)c1I` (stereo not given): the “activation” value was 8.98% (inactive).

For the compound `O=S(=O)(O)CCN1CCN(CCO)CC1`, the “activation” value is -0.327% (inactive).

On to `c1ccc2nccnc2c1`, for which the “activation” value is 2.73% [at 81.1 µM] (inactive).

Consider `CCCCCCCCCCl`, for which the “activation” value was -1.46% [at 81.1 µM] (inactive).

As for `O=C(NCCc1c[nH]c2ccccc12)c1cccnc1`, the “activation” value was -3.96% (inactive).

Consider `CCN(CC)CC(=O)Nc1c(C)cccc1C`, for which the “activation” value is -3.29% (inactive).

On to `CCOCCOC(=O)/C=C/c1ccc(OC)cc1`, for which the “activation” value was -0.186% (inactive).

For `Nc1ccc2cc(S(=O)(=O)O)cc(O)c2c1`, the “activation” value was 1.84% (inactive).

System in another test: not listed separately
Description: qHTS assay to identify small molecule antagonists of the farnesoid-X-receptor (FXR) signaling pathway - cell viability counter screen (AID 743221). Also: nearly all actives have a fitted effect of over 50% in size. To be noted: FXR-bla HEK293T viability, CellTiter-Glo luminescence, 16 h; series mostly up to 62.6 µM; activity change, negative = cytotoxicity: at the top concentration. The essentials:
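In GeneBLAzer FXR-UAS-bla HEK 293T cells stimulated with 50 uM chenodeoxycholic acid (final), compounds acted for 16 h at 37 C. Viability was assessed afterwards by CellTiter-Glo luminescence.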
`CC1=CCC(C(C)C)=CC1`: the “activity change, negative = cytotoxicity” value was 0.896% (inactive).

`COc1ccc(-c2cc(=O)c3c(O)cc(O[C@@H]4O[C@H](CO[C@@H]5O[C@@H](C)[C@H](O)[C@@H](O)[C@H]5O)[C@@H](O)[C@H](O)[C@H]4O)cc3o2)cc1O`: the “activity change, negative = cytotoxicity” value was 0.113% (inactive).

In the case of `COC(=O)[C@@H]1[C@H]2C[C@H]3c4[nH]c5ccccc5c4CCN3C[C@@H]2CC[C@@H]1O`, the “activity change, negative = cytotoxicity” value was 0.829% (inactive).

Take `Cc1cccc(OCC(O)CNC(C)(C)C)c1C` (stereo not given): the “activity change, negative = cytotoxicity” value was -2.55% (inactive).

`CC(C)(C)c1n[nH]c(=S)n(N)c1=O`: the “activity change, negative = cytotoxicity” value was 1.97% (inactive).

For the compound `C=C(C)C1CCC(C)(O)CC1` (stereo not given), the “activity change, negative = cytotoxicity” value is 4.27% (inactive).

Turning to `CC(CO)c1ccccc1` (stereo not given), the “activity change, negative = cytotoxicity” value was -0.0579% (inactive).

For the compound `O=C1O[C@@H]2[C@@H](O)[C@H](O)O[C@@H]2[C@H]1O`, the “activity change, negative = cytotoxicity” value is 2.71% (inactive).

On to `Cc1ccccc1C(=O)Nc1ccc(C(=O)N2CCCC(N(C)C)c3ccccc32)cc1` (stereo not given), for which the “activity change, negative = cytotoxicity” value is -26.4% (inactive).

`CC(=O)N[C@@H](CCC(=O)O)C(=O)O`: the “activity change, negative = cytotoxicity” value was 3.41% (inactive).

In the case of `Cc1ccc(C=O)cc1C`, the “activity change, negative = cytotoxicity” value is -1.35% (inactive).

Take `CC1=C(C(=O)O)N2C(=O)[C@@H](NC(=O)[C@H](N)c3ccc(O)cc3)[C@H]2SC1`: the “activity change, negative = cytotoxicity” value was 16.5% (inactive).

`CC(COC(C)(C)C)OCCCO` (stereo not given): the “activity change, negative = cytotoxicity” value was -14.2% (inactive).

With `O=C(O)c1cc(Cl)cc([N+](=O)[O-])c1Cl`, the “activity change, negative = cytotoxicity” value was 4.86% (inactive).

As for `O=C(CCNNC(=O)c1ccncc1)NCc1ccccc1`, the “activity change, negative = cytotoxicity” value is 1.59% (inactive).

`COc1cc(NS(=O)(=O)c2ccc(N)cc2)nc(OC)n1`: the “activity change, negative = cytotoxicity” value was 9.76% (inactive).

As for `O=C(NCC(O)CO)c1c(I)c(C(=O)NCC(O)CO)c(I)c(N(CCO)C(=O)CO)c1I` (stereo not given), the “activity change, negative = cytotoxicity” value is 4.72% (inactive).

In the case of `CCOC(=O)[C@H](CCc1ccccc1)N[C@@H](C)C(=O)N1C(=O)N(C)C[C@H]1C(=O)O`, the “activity change, negative = cytotoxicity” value was 0.85% (inactive).

Regarding `Cc1cc(Cl)c(C)cc1Cl`, the “activity change, negative = cytotoxicity” value was -3.38% (inactive).

As for `c1ccc2nccnc2c1`, the “activity change, negative = cytotoxicity” value is 2.52% [at 81.1 µM] (inactive).

As for `CCCCCCCCCCl`, the “activity change, negative = cytotoxicity” value was -2.43% [at 81.1 µM] (inactive).

Regarding `CCC(C)(CCC(C)C)C(=O)O` (stereo not given), the “activity change, negative = cytotoxicity” value is 5.27% (inactive).

As for `O=C(NCCc1c[nH]c2ccccc12)c1cccnc1`, the “activity change, negative = cytotoxicity” value is 12.2% (inactive).

On to `CCN(CC)CC(=O)Nc1c(C)cccc1C`, for which the “activity change, negative = cytotoxicity” value was 7.52% (inactive).

As for `CCOCCOC(=O)/C=C/c1ccc(OC)cc1`, the “activity change, negative = cytotoxicity” value is 15.5% (inactive).

On to `CN1CCN(CC(=O)N2c3ccccc3C(=O)Nc3cccnc32)CC1`, for which the activity change, negative = cytotoxicity was -5.73% [at 5.95 µM] (inactive).

Take `FC(F)(F)c1ccccc1-n1ccnc1`: the “activity change, negative = cytotoxicity” value was -0.881% (inactive).

Turning to `CCC(CC)CO`, the “activity change, negative = cytotoxicity” value was -36.8% (inactive).

Regarding `COc1cc2c(cc1OC)[C@@H]1CC(=O)[C@@H](CC(C)C)CN1CC2`, the “activity change, negative = cytotoxicity” value is -1.86% (inactive).

`Cc1cccc(C)c1OCC(C)N` (stereo not given): the “activity change, negative = cytotoxicity” value was 5.77% (inactive).

Turning to `C=Cc1ccccn1`, the “activity change, negative = cytotoxicity” value was -8.18% [at 81.1 µM] (inactive).

With `CC(=O)Nc1ccc(S(=O)(=O)Cl)cc1`, the “activity change, negative = cytotoxicity” value was 4.42% (inactive).

With `Nc1ccc2cc(S(=O)(=O)O)cc(O)c2c1`, the “activity change, negative = cytotoxicity” value is -2.99% (inactive).

Consider `CCC(C)NC(N)=O` (stereo not given), for which the “activity change, negative = cytotoxicity” value was 8.44% (inactive).

As for `Nc1ncnc(Nc2ccccc2)n1`, the “activity change, negative = cytotoxicity” value was 12.9% (inactive).

As to `COC(=O)C1CC(=O)C(C(=O)OC)CC1=O` (stereo not given), the activity change, negative = cytotoxicity is -3.4% [at 5.95 µM] (inactive).

For another test, the target named is Vitamin D3 receptor (Homo sapiens) (UniProt P11473). Description: qHTS assay to identify small molecule agonists of the vitamin D receptor (VDR) signaling pathway (AID 743222; calls by dose curve). Particulars: HEK293T VDR-UAS-bla, beta-lactamase FRET ratio, 16 h; series mostly up to 63.5 µM; activation: at the top concentration. The gist of the method: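 Quantitative HTS agonist-mode screen: compounds in DMSO were pin-transferred onto VDR-bla cells and incubated 16 h at 37C, 5% CO2. Reporter activity was detected with LiveBLAzer B/G FRET substrate after 2 h at room temperature.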
Vitamin D3 receptor (Homo sapiens), sequence (P11473 whole entry, looked up): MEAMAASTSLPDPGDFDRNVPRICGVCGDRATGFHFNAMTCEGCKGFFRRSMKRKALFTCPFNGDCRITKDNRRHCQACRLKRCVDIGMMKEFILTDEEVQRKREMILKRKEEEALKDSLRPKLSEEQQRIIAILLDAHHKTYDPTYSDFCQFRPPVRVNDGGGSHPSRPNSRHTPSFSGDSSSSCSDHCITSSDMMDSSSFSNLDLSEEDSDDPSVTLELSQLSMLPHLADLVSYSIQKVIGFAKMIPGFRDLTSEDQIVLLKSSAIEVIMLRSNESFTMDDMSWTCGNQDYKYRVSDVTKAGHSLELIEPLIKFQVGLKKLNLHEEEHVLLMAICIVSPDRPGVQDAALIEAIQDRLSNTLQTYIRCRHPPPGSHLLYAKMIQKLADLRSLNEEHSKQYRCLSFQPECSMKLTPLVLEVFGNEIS
As for `COC(=O)[C@@H]1[C@H]2C[C@H]3c4[nH]c5ccccc5c4CCN3C[C@@H]2CC[C@@H]1O`, the “activation” value was 2.36% (inactive).

For the compound `Cc1cccc(OCC(O)CNC(C)(C)C)c1C` (stereo not given), the “activation” value was 7.44% (inactive).

Take `CC(C)(C)c1n[nH]c(=S)n(N)c1=O`: the “activation” value was -1.98% (inactive).

For `C=C(C)C1CCC(C)(O)CC1` (stereo not given), the “activation” value was -2.75% (inactive).

As to `O=C1O[C@@H]2[C@@H](O)[C@H](O)O[C@@H]2[C@H]1O`, the “activation” value is -11.5% (inactive).

For the compound `Cc1ccccc1C(=O)Nc1ccc(C(=O)N2CCCC(N(C)C)c3ccccc32)cc1` (stereo not given), the “activation” value was -11.7% (inactive).

Consider `Cc1ccc(C=O)cc1C`, for which the “activation” value is 0.372% (inactive).

Take `CC1=C(C(=O)O)N2C(=O)[C@@H](NC(=O)[C@H](N)c3ccc(O)cc3)[C@H]2SC1`: the “activation” value is 5.51% (inactive).

With `CC(COC(C)(C)C)OCCCO` (stereo not given), the “activation” value is 2.14% (inactive).

For the compound `O=C(O)c1cc(Cl)cc([N+](=O)[O-])c1Cl`, the “activation” value was 2.75% (inactive).

With `O=C(CCNNC(=O)c1ccncc1)NCc1ccccc1`, the “activation” value is -0.352% (inactive).

Regarding `COc1cc(NS(=O)(=O)c2ccc(N)cc2)nc(OC)n1`, the “activation” value is 5.89% (inactive).

On to `Cc1cc(Cl)c(C)cc1Cl`, for which the “activation” value is 0.0634% (inactive).

With `CCCCCCCCCCl`, the “activation” value was -3.4% [at 81.1 µM] (inactive).

`O=C(NCCc1c[nH]c2ccccc12)c1cccnc1`: the “activation” value was -8.25% (inactive).

In the case of `CN1CCN(CC(=O)N2c3ccccc3C(=O)Nc3cccnc32)CC1`, the activation is 2.22% [at 6.01 µM] (inactive).

`FC(F)(F)c1ccccc1-n1ccnc1`: the “activation” value was -0.6% (inactive).

For `CCC(CC)CO`, the “activation” value is 5.42% (inactive).

As for `COc1cc2c(cc1OC)[C@@H]1CC(=O)[C@@H](CC(C)C)CN1CC2`, the “activation” value was 2.61% (inactive).

`C=Cc1ccccn1`: the “activation” value was 3.96% [at 81.1 µM] (inactive).

On to `CC(=O)Nc1ccc(S(=O)(=O)Cl)cc1`, for which the “activation” value was 3.82% (inactive).

On to `Nc1ccc2cc(S(=O)(=O)O)cc(O)c2c1`, for which the “activation” value is 12% (inactive).

`CCC(C)NC(N)=O` (stereo not given): the “activation” value is 3.31% (inactive).

As to `Nc1ncnc(Nc2ccccc2)n1`, the “activation” value is 1.89% (inactive).
